Screening results as filed in PubChem.
ELG1 genotoxic: qHTS screen for small molecules that induce genotoxicity in human embryonic kidney (HEK293T) cells expressing luciferase-tagged ELG1 | HEK293T ELG1-luciferase reporter, luminescence, 16 h | Potency, µM (doses to about 46 µM), without a hit: at the highest dose activity change, positive = activation, hits mostly activators | 330,000 tested, 1.3% active | AID 504466, 2011; note: % of control where 0% means no effect; nearly all actives have a fitted effect of over 60% in size
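16 hr compound incubation (37 °C, 5% CO2) of HEK293T cells carrying luciferase-tagged ELG1; luciferase then measured by ONE-Glo luminescence after 30 min at RT.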
Rab9 prom act: qHTS Assay for Rab9 Promoter Activators; Huh7 Rab9 promoter-luciferase reporter, luminescence, 24 h; Potency, µM (titrated, usually from 9.22 µM), for inactives: at the highest dose activation, negative = inhibition, hits mostly activators; 320,000 tested, 2.8% active; AID 485297, 2010; note: % of control where 0% means no effect; nearly all actives have a fitted effect of over 60% in size
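Stable Rab9-luc Huh7, 1500 cells/well, 2 h settle; cmpd in DMSO, 24 h, 37 °C/5% CO2; luciferase reagent 10 min RT; luminescence.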
SMN2 splice up: qHTS Assay for Enhancers of SMN2 Splice Variant Expression. HEK293 SMN2-luciferase splicing reporter, luminescence, 30-36 h. Potency, µM (titrated, usually from 46.1 µM), without a hit: at the top dose activity change, positive = activation, hits mostly activators. 210,000 tested, 2.8% active; note: % of control where 0% means no effect; nearly all actives have a fitted effect of over 55% in size
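qHTS luciferase splicing reporter: luminescence rises when SMN2 exon 7 is included in transfected HEK293 cells. Compound exposure lasted 30-36 h at 37C, with 4.5 mM final sodium butyrate as control, followed by a ONE-Glo read.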
KinaseGlo FLuc: Counterscreen for Luciferase (Kinase-Glo TM) Inhibition; Kinase-Glo luciferase, ATP luminescence, 8 min; Potency, µM (highest dose often 38.3 µM), for the others: top-dose activity change, negative = inhibition, hits mostly inhibitors; 200,000 tested, 0.28% active; note: % is set by controls: 0 for no effect and ±100 for the full control effect; nearly all actives have a fitted effect of over 60% in size
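Compound is pinned into ATP-containing buffer (10 uM ATP, imidazole pH 7.2, 7 mM MgCl2). Kinase-Glo luciferase reagent is then added. Light output is recorded following an 8-min room-temperature incubation.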
FLuc modulator: qHTS profiling assay for firefly luciferase inhibitor/activator using purifed enzyme and Km concentrations of substrates (counterscreen for miR-21 project); purified FLuc, Km substrates, luminescence inhibition; Potency, µM (series often up to 57.5 µM), inactives show top-dose activity change, negative = inhibition, actives largely listed as inhibitors; 360,000 tested, 6.9% active; AID 588342, 2011; Luciferin 4-monooxygenase (Photinus pyralis), P08659;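 note: plate controls were vehicle for no effect and reference inhibitor for full effect; nearly all actives have a fitted effect of over 55% in size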
Target sequence (P08659 whole entry, looked up): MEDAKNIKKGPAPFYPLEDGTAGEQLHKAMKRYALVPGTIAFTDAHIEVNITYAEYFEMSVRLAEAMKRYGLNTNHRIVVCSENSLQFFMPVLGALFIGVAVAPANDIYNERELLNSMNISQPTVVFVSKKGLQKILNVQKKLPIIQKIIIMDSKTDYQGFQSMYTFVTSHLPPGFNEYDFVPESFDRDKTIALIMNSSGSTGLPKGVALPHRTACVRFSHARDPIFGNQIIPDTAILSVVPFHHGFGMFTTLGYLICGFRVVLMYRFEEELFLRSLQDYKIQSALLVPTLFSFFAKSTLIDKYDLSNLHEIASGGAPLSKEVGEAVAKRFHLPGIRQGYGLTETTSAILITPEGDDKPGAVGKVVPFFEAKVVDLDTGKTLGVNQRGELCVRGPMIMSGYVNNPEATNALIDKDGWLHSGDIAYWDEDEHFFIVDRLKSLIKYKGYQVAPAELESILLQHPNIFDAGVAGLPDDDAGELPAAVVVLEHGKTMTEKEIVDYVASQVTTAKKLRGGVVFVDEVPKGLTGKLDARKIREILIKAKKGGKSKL
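Purified P. pyralis luciferase (10nM final) with 10uM D-luciferin and 10uM ATP (Km levels) in 50mM Tris acetate pH 7.5, 10mM Mg acetate, 0.01% Tween-20, 0.05% BSA; qHTS 6-point titration, ~60 µM downward; luminescence read.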
NPC1 promoter act: qHTS Assay for NPC1 Promoter Activators; 320,000 tested, 2.4% active; Potency, µM (doses to about 9.22 µM), for the others: top-dose activation, actives largely listed as activators; Huh7 NPC1 promoter luciferase reporter, 24 h; note: % of control where 0% means no effect; nearly all actives have a fitted effect of over 60% in size
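Luciferase expression driven by the NPC1 promoter was measured in stably transfected Huh7 cells after a 24 h compound incubation, using a luciferase reagent and a luminescence read.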
Starred values were filed as active, the others as inactive; ? = inconclusive; . = no result given; [ ] = remark or other dose. The list is not random: actives were taken first. Their share in the collection is about 7.4%. Calls come from the whole dose curve; as a rule, active = well fitted curve in the direction sought with a large enough effect; inconclusive = small, poorly fitted or top-dose-only effect, or another doubt; inactive = no such curve, though single readings can be large; an effect the other way counts as inactive or inconclusive. Potency is the fitted concentration of half-maximal effect.

SMILES | ELG1 genotoxic | Rab9 prom act | SMN2 splice up | KinaseGlo FLuc | FLuc modulator | NPC1 promoter act
Cc1nc(NC(=O)c2ccccc2)sc1-c1csc(Nc2cccc(F)c2)n1 | -16% | 9% | -14% | -1% | 13µM* | -5%
CC/C=C\C[C@H]1C(=O)CC[C@@H]1CC(=O)O | . | . | . | 1% | . | .
CCOc1cc(-c2ccc(OC(=O)c3ccc(C)cc3)c(OC)c2)cc(=O)c2c(C)oc(C)c12 | . | . | . | . | -10% | .
Cc1cc(N2CCN(c3cccc(C)c3C)CC2)n2cnnc2n1 | . | . | -5% | . | -8% | .
Cc1cccc(-c2nc3scc(CCNS(=O)(=O)c4ccc(F)cc4C)n3n2)c1 | . | . | . | . | 6% | .
COC(=O)N[C@@H](c1cccc(C)c1)C(C(C)=O)C(=O)OC (stereo not given in full) | . | . | 10% | 0% | . | .
O=C(OCc1ccc(Cl)c(Cl)c1)c1ccc[nH]1 | ? | ? | . | . | 24µM* | ?
COc1ccc(-c2csc(C)n2)cc1Br | ? | 25% | 17% | -6% | 15µM* | 14%
O=C(Nc1cccc(S(=O)(=O)N2CCCCC2)c1)c1cc2ccccc2o1 | -9% | 13% | . | . | 8.5µM* | 0%
COc1ccc(-c2cc(C(=O)N3CC(C)CC(C)C3)c3ccccc3n2)cc1 (stereo not given) | -1% | -5% | . | . | ? | 2%
Cc1ccccc1C(=O)n1nc(-c2ccco2)nc1NCc1cccs1 | . | . | 2% | . | -7% | .
Cc1cccc(Nc2nc(C)cc(C)n2)c1 | -2% | -3% | . | . | -17% | -4%
CC(=O)OC[C@@]12C(=O)[C@@H](O)[C@@H](C)[C@]3(C[C@@H](c4ccoc4)O[C@@H]3OC(C)=O)[C@H]1CCC[C@]21CO1 | . | . | 12% | -1% | . | .
CCOC(=O)c1ccc(Nc2nc(=O)c3cccnc3s2)cc1 | 5% | 4.5µM* | 10µM* | -2% | ? | 3.5µM*
COc1ccc(-c2nn(-c3ccccc3)cc2/C=N/NC(=O)c2ccc3c(c2)OCO3)cc1 | -8% | 3% | 25% | 2% | ? | 1%
COCC(=O)n1nc(-c2ccc(C)cc2)nc1NCc1ccc(F)cc1 | 18% | 23% | ? | -3% | -18% | 16%
CCc1ccc(OCC(=O)NC(=S)Nc2cccc(CO)c2)c(Br)c1 | ? | 2.8µM* | 13µM* | -4% | 6µM* | 1.8µM*
Clc1ccc(SCc2nc3ccccc3[nH]2)cc1 | -3% | ? | 11% | -20% | 9.5µM* | ?
CCOC(=O)c1ccc(Nc2ncccc2[N+](=O)[O-])cc1 | ? | 1µM* | . | -14% | 7.6µM* | 2.5µM*
COc1ccc(Nc2cc(C)c3c(O)cccc3n2)cc1 | 4% | 20% | . | . | 21µM* | 7%
CC(=O)Nc1ccc(N(C(=O)Cn2nnc3ccccc32)C(C(=O)NCc2ccccc2)c2ccc(C)cc2)cc1 (stereo not given) | . | . | 9% | . | -7% | .
COc1ccccc1NC(=O)C(=O)N/N=C/c1cccs1 | ? | ? | 10%[1.84 µM] | -8% | 9.5µM* | 26%
COCCCNC(=O)Cn1c(=O)n(-c2cccc(C)c2)c(=O)c2c1c1cc(C)ccc1n2C | . | . | . | . | -2% | .
Nc1cc(N)nc(SCc2ccccc2)n1 | ? | 2.8µM* | 11µM* | -2% | 19µM* | ?
O[C@@H]1COC(Nc2ccc(N=Nc3ccccc3)cc2)C[C@@H]1O (stereo not given in full) | ? | 3.2µM* | . | . | 0.34µM* | ?
SMILES | ELG1 genotoxic | Rab9 prom act | SMN2 splice up | KinaseGlo FLuc | FLuc modulator | NPC1 promoter act
CC1=NC(=O)C(N=Nc2ccccc2)N1c1ccccc1 (stereo not given) | ? | 3.5µM* | 16µM* | 2% | ? | 12%
O=C(O)c1cccc2c1-c1ccccc1/C2=N\Nc1ccccc1 | 12% | ? | . | . | 11µM* | 3.2µM*
CCN(CC)c1ccc(NC(=O)c2cc(Cl)ccc2OC)cc1 | 9% | 16% | 4% | 17% | 15µM* | 16%
COc1ccc(CCNC(=O)Cn2c(=O)c3cccn3c3ccccc32)cc1OC | . | . | . | . | -17% | .
Cc1cc(=O)[nH]c2ccc(S(=O)(=O)NC3CCCCC3)cc12 | 21µM* | -4% | . | . | 1% | -1%
Cc1ccccc1-c1nnc(SCc2ccccc2F)o1 | ? | 3.5µM* | 13µM* | -10% | 1.9µM* | 3.2µM*
Nc1ccc2c(c1)COC2=O | 11% | 21% | 18% | -3% | 17µM* | 10%
Cc1ccc(-c2nnc(-c3ccc(Br)cc3)o2)o1 | ? | 3.2µM* | 13µM* | -1% | 3µM* | ?
CCOC(=O)c1cccc(NC(=O)CN2C(=O)c3ccccc3Sc3ncccc32)c1 | . | . | . | . | 5% | .
CCNC(=O)CSc1nnc(-c2cccs2)o1 | 3% | -4% | 22% | -1% | -3% | -7%
CCOC(=O)c1c(C)[nH]c(C(=O)Nc2ccc3c(c2)OCO3)c1C | ? | 4µM* | . | -9% | 4.8µM* | 3.5µM*
O=C(/C=C/c1ccccc1Cl)Nc1ccccc1 | ? | 0.45µM* | . | . | 0.76µM* | ?
N/C(=N\OC(=O)Cc1ccc(Cl)cc1)c1cccnc1 | 1% | -4% | -19% | -2% | ? | 0%
Cc1ccc(C(=O)O/N=C2\CCCc3ccccc32)cc1 | 0% | 0% | -1% | -24% | 0.17µM* | 15%
NC(=O)CNc1ncc(C(F)(F)F)cc1Cl | 6% | -4% | 5% | 0% | 2% | -4%
Nc1ncnc2nc(SCc3ccc(Cl)cc3Cl)[nH]c12 | 3% | 1% | -31% | 1% | 21µM* | -1%
CC(=O)c1ccc(NC(=O)CSc2nccn2CCc2ccccc2)cc1 | ? | ? | 15% | -3% | 13µM* | ?
CCCSCCCNC(=O)c1ccc2c(c1)sc1nc(-c3ccc(OCC)cc3)cn12 | . | . | . | . | 2% | .
CCC(C)(C)NC(=O)Cn1c(=O)ccc2cc(S(=O)(=O)N3CCC(C)CC3)ccc21 | . | . | . | . | -4% | .
Cn1nccc1C(=O)N/N=C/c1c(O)ccc2ccccc12 | ? | -42% | . | . | ? | -29%
O=C(Nc1nccc(-c2cccs2)n1)c1ccccc1Cl | 5% | 18% | -2% | -2% | -17% | 6%
O=C(O/N=C/C1=C(Cl)c2ccccc2CC1)c1ccc(F)cc1 | -4% | -5% | 3% | -9% | 6.7µM* | -3%
C[C@@H]1C[C@H](O)c2cc(Cl)ccc2N1 | 1% | 1% | 10% | -2% | -2% | -2%
CCN(CC)c1ccc(NC(=O)c2cc3c(OC)cccc3[nH]2)cc1 | -1% | 5% | . | . | 7.6µM* | -3%
